# PubChem BioAssay (NCI)
# Compounds without any hit were thinned out: in the full panel of roughly 83,000, 20% have a hit.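 48-hour exposure, single concentration, 96-well plates; percent growth endpoint where 0 means no net growth. Active: below 10.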 Activity calls are given as the source filed them.
# Test system: MDA-MB-468 breast
# Assay: NCI-60 one-dose screen, 48 h (100 = growth as untreated, 0 = no growth, -100 = all killed)
# Conditions: 10 µM unless noted
row,SMILES,growth
1,COc1ccc2c(N)ncc(C#Cc3cc(C(=O)Nc4ccc(CN5CCN(C)CC5)c(C(F)(F)F)c4)cnc3C)c2c1,46.7% (inactive)
2,CN(C=O)c1ccccc1,87.3% (inactive)
3,Cc1cc(NCCCCNc2ccnc3cc(Cl)ccc23)nc(Nc2ccc(C(=O)N3CCCCC3)cc2)n1,-42.3% (active)
